Sampled rows, rich in hits. Any-hit rate of the full collection: about 4%.
EWS-Fli block: EWS/Fli-driven NR0B1 reporter inhibitors, primary screen, A673 cells, NR0B1 luciferase, luminescence, MLPCN library; viability-normalised; inhibition, % at 12.6 µM; 350,000 tested, 0.67% active;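 active = mean inhibition of at least 50% after viability correction, with every replicate also passing that limit; inconclusive = mean reaches 50% but only one of two replicates passes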;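 note: firefly luciferase signal divided by Alamar Blue viability fluorescence both relative to DMSO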
MITF act: activators of MITF-driven TRPM1 promoter reporter, primary screen, cell-based, SK-MEL-5, luciferase, single point | SK-MEL-5 TRPM1-promoter luciferase, 24 h; % of positive control, neutral wells = 0 | activation, % at 12.5 µM | 300,000 tested, 0.75% active;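 active = mean activation of at least 80% with every replicate also reaching 80%; inconclusive = mean reaches 80% but some replicate falls short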;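 note: 0% = neutral control wells and 100% = parthenolide positive control wells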
PAX8 inh HTS: inhibitors of PAX8-driven TPO luciferase reporter, primary screen, RMG-I cells, single concentration; SteadyGlo, 24 h; inhibition, % at 12.6 µM; 360,000 tested, 1.2% active;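 active = mean replicate inhibition at least 60% with every replicate also reaching 60%; inconclusive = only one of the two criteria is met; inactive = mean below 60% and not all replicates reaching 60%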;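 note: luciferase light reporting Pax8 driven TPO promoter activity; plate controls were median of neutral control wells for no effect and mitoxantrone controls for full effect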
esBAF inh: Bmi1 luciferase reporter increase in mESCs, primary screen, esBAF inhibitor project, mouse ES cells, Bmi1 luciferase knock-in, single point. reporter increase, % at 12.5 µM. 350,000 tested, 2% active. 24 h; 100% = twice the neutral-well signal. AID 602393, 2012; in the data active = activation above about 40%; inconclusive = no clear call, values can overlap the other calls;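 note: 0% = median of the plate's neutral control wells and 100% = double that signal; a rise in the Bmi1 reporter signal indicates esBAF inhibition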
MITF TRPM1 inh: inhibitors of MITF-dependent TRPM1 promoter reporter, primary screen, cell-based, SK-MEL-5, single point, luciferase | SK-MEL-5 TRPM1 promoter luciferase, 24 h | inhibition, % at 12.5 µM | 330,000 tested, 0.83% active | AID 488899, 2010;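 active = mean inhibition across replicates of 60% or more, whatever share of single replicates reaches that level; inconclusive = some that reach 60%, reason not given; inactive = mean inhibition across replicates below 60%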
Wnt bcat act: Wnt/beta-catenin pathway activators, primary screen, cell-based, plate reader, single point; Wnt/beta-catenin reporter cell assay, activator; activation, % at 9.35 µM; 300,000 tested, 1.2% active; AID 743398, 2014; in the data active = activation above about 30%, passing the limit was not always enough; inconclusive = no clear call, values can overlap the other calls;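 note: 0% = neutral control wells and 100% = positive control wells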
* marks the source's active call; other numbers are inactive results; ? = inconclusive; . = no result shown; ! = a repeat was not active.

SMILES	EWS-Fli block	MITF act	PAX8 inh HTS	esBAF inh	MITF TRPM1 inh	Wnt bcat act
CSc1cccc(NC(=O)c2cnn3ccccc23)c1	-48	104*	-84	.	-97	40*
O=C(C[C@H]1CC[C@H]2[C@@H](COC[C@@H](O)CN2Cc2ccc3c(c2)OCO3)O1)Nc1ccc(-c2ccccc2)cc1	17	.	87*	5	.	.
COc1cc(OC)cc(-c2cc3cc(F)ccc3cn2)c1	-104	121*	-153	69*	-118	39*
Cc1ccc(-c2csc(NC(=O)c3ccc(F)cc3)c2C(=O)O)cc1	-173	52	-36	59*	-50	-1
O=C(NC12CC3CC(CC(C3)C1)C2)c1ccccc1	8	-4	-19	-8	5	-12
C[C@H](CO)N1C[C@H](C)[C@H](CN(C)S(C)(=O)=O)Oc2c(NC(=O)Nc3ccc(C(F)(F)F)cc3)cccc2C1=O	-9	.	1	5	.	.
CO[C@@H]1CN(C)C(=O)c2cc(NS(=O)(=O)Cc3ccccc3)ccc2OC[C@H](C)NC[C@@H]1C	0	.	-14	-12	.	.
O=C(O)c1cccc(N/N=C/c2cccc3ccccc23)c1	42	-80	-44	-53	81*	-1
C[C@@H]1CCCCO[C@@H](CN(C)S(=O)(=O)c2ccccc2)[C@H](C)CN([C@@H](C)CO)C(=O)c2cc(NC(=O)Nc3ccc(C(F)(F)F)cc3)ccc2O1	1	.	75*	2	.	.
Cc1ccc(S(=O)(=O)N(C)C[C@@H]2OCCCC[C@H](C)Oc3ccc(NS(=O)(=O)c4ccccc4)cc3C(=O)N([C@H](C)CO)C[C@H]2C)cc1	-9	.	72*	-2	.	.
O=C(C[C@H]1C[C@H]2c3cc(NC(=O)Cc4ccncc4)ccc3O[C@H]2[C@@H](CO)O1)NCCN1CCCCC1	-7	.	22	-5	.	.
C/C=C/c1cnc2c(c1)C(=O)N([C@@H](C)CO)C[C@@H](C)[C@H](CN(C)Cc1ccc3c(c1)OCO3)O2	-5	.	6	-3	.	.
CC(C)(C)CC(C)(C)c1ccc(OCCOCC[N+](C)(C)Cc2ccccc2)cc1	25	-77	78*	-50	78*	-13
CCc1nc(N2[C@@H](C#N)[C@H](c3ccccc3-c3ccccc3F)[C@@H]2CO)sc1C	58*	.	-15	.	.	.
C[C@@H]1CN([C@@H](C)CO)C(=O)c2cc(NC(=O)c3ccccc3)ccc2O[C@@H](C)CCCCO[C@H]1CN(C)Cc1ccc2c(c1)OCO2	11	.	-3	-8	.	.
CCCNC(=O)N(C)C[C@H]1Oc2ncc(-c3ccc(OC)cc3)cc2C(=O)N([C@@H](C)CO)C[C@H]1C	-10	.	.	4	.	.
O=C(C[C@@H]1CC[C@@H](NC(=O)C2CC2)[C@@H](CO)O1)NCCCN1CCOCC1	-10	.	-13	-3	.	.
CCN(CC)C(=S)SCC(=O)c1ccc(Br)cc1	-71	37	-39	83*	-30	12
CC(C)(C)NC(=O)C(c1cc2ccccc2o1)n1c(-c2ccc(-c3ccccc3)cc2)nc2ccccc21 (stereo not drawn)	-93	.	-135	.	.	51*
Cc1noc(C)c1S(=O)(=O)N(C)C[C@H]1Oc2ccc(NC(=O)NC3CCCCC3)cc2CC(=O)N([C@H](C)CO)C[C@H]1C	6	.	-10	7	.	.
COc1ccc(-c2ccc3c(c2)[C@H]2[C@H](CCN2S(=O)(=O)c2ccccc2C)[C@H](CO)N3C)cc1	12	.	69*	0	.	.
Cc1ccc(NC(=O)C(=O)NCc2ccccn2)cc1	3	85*	-106	.	-80	20
Cc1cc(OCc2cc(C(=O)N(C)C3CCOCC3)no2)cc(C)c1Cl	.	63	-171	61*	-63	30
C[N+](C)(C)CCC(=O)N1C/C(=C/c2ccccc2)C(=O)/C(=C\c2ccccc2)C1	58*	-1	-30	.	3	-7
Cc1ccsc1C(=O)OCC(=O)N1CCc2ccccc2C1	9	92*	-104	57*	-92	11
SMILES	EWS-Fli block	MITF act	PAX8 inh HTS	esBAF inh	MITF TRPM1 inh	Wnt bcat act
COC(=O)c1c(NC(=O)c2ccco2)sc(C)c1C	.	1	11	5	1	7
C[C@H](CO)N1C[C@H](C)[C@@H](CN(C)C(=O)CC2CC2)Oc2cc(-c3ccccc3)ccc2S1(=O)=O	3	.	3	-1	.	.
O=C(NCC(F)(F)F)[C@H]1[C@H](CO)[C@H]2Cn3c(cccc3=O)[C@H]2N1C(=O)C1CCC1	-4	.	.	1	.	.
CCCCNC(=O)N(C)c1nc2ccccc2s1	-46	52	-165	64*	-46	5
CC(C)CC#Cc1ccc2c(c1)O[C@H](CN(C)S(=O)(=O)c1ccc(F)cc1)[C@@H](C)CN([C@H](C)CO)S2(=O)=O	23	.	12	5	.	.
C[C@H](CO)N1C[C@H](C)[C@H](CN(C)S(=O)(=O)c2ccc(Cl)cc2)OCCCC[C@H](C)Oc2ccc(NS(=O)(=O)c3ccc(Cl)cc3)cc2C1=O	4	.	81*	4	.	.
C[C@H](CO)N1C[C@H](C)[C@H](CN(C)C(=O)c2ccncc2)Oc2ncc(C#CC3CC3)cc2C1=O	-5	.	.	.	.	.
C[C@@H]1CCCCO[C@@H](CN(C)S(=O)(=O)c2ccccc2)[C@@H](C)CN([C@@H](C)CO)C(=O)c2cc(NS(=O)(=O)c3ccc(Cl)cc3)ccc2O1	-5	.	35	4	.	.
O=C(NCCN1CCOCC1)c1ccc(/C=C2\Sc3ccccc3N(Cc3ccccc3F)C2=O)cc1	3	10	-14	5	-5	-2
Cc1ccc(-c2nnc(-c3ccc4ccccc4c3)o2)cc1	-81	48	-18	54*	-47	13
C[C@H]1CCCCO[C@@H](CN(C)C(=O)Cc2ccccc2)[C@@H](C)CN([C@@H](C)CO)C(=O)c2cc(NS(=O)(=O)c3cn(C)cn3)ccc2O1	-11	.	-15	9	.	.
CCNC(=O)C[C@H]1CC[C@H]2[C@@H](COc3ccc(NC(=O)Nc4cccc(OC)c4)cc3C(=O)N2C)O1	-11	.	-6	-4	.	.
CCC(NC(=O)c1cncc(Br)c1)c1ccccc1 (stereo not drawn)	0	-3	-1	-6	6	31*
Cc1csc2nc(CSc3nc4ccccc4o3)c(Br)n12	.	91*	.	.	-96	.
COc1ccc(C(C)NCCC(c2ccc(OC(C)C)cc2)c2ccccc2OC)cc1 (stereo not drawn)	?	-92	51	.	92*	1
C[C@@H]1CN([C@@H](C)CO)C(=O)Cc2cc(NC(=O)CCN3CCOCC3)ccc2O[C@H]1CN(C)CC1CCCCC1	10	.	.	-5	.	.
Oc1ccc(-c2nccc(-c3ccc(F)cc3)n2)cc1	-83	92*	-155	?	-98	17
CC(C)NC(=O)N(C)C[C@@H]1Oc2c(NC(=O)c3nc4ccccc4s3)cccc2C(=O)N([C@@H](C)CO)C[C@@H]1C	-8	.	.	3	.	.

Compound activity: PubChem, Broad Institute
